# Reference: PubChem BioAssay (Tox21)
# “And” between values parts separate entries of the source, which are not always exact repeats. Equal values may be shown once. Records with an inconclusive call do not appear. A call without a number means that no potency is given here. Where a structure was tested more than once in an assay, its records may differ in their call. The source made the active and inactive calls. Calls follow the shape of the full dose curve.
# Assay: qHTS assay to identify small molecule agonists of the hypoxia (HIF-1) signaling pathway - cell viability counter screen (AID 1224844); also: nearly all actives have a fitted effect of over 50% in size
# Details: HRE-bla ME-180 viability, CellTiter-Glo luminescence, 17 h; series mostly up to 76.8 µM; activity change, negative = cytotoxicity: at the top concentration
# Text: National Center for Advancing Translational Sciences [NCATS]
# NIH Chemical Genomics Center [NCGC]
# U.S. Environmental Protection Agency [EPA]
# National Institutes of Environmental Health Sciences [NIEHS]
# National Toxicology Program [NTP]
# U.S. Food and Drug Administration [FDA]
# Hypoxia-inducible factor-1 (HIF-1) is the major hypoxia-regulated transcription factor that controls cellular responses to low oxygen concentration. HIF-1 is composed of two subunits: hypoxia responsive HIF-1-alpha and constitutively expressed HIF-1-beta, which is also known as aryl hydrocarbon receptor nuclear translocator. During hypoxic conditions, HIF-1-alpha heterodimerizes with HIF-1-beta and translocates into the nucleus where the HIF-1 complex binds to the hypoxia-response element (HRE) and activates expression of target genes such as VEGF (vascular endothelial growth factor). The HIF-1 pathway is essential to normal growth and development, and is involved in the pathophysiology of cancer, inflammation, and ischemia.
# Using a beta-lactamase reporter-gene under control of the hypoxia response element, a cell-based assay [CellSensor(TM) HRE-bla ME-180 from Life Technologies, Carlsbad, CA] was used to measure hypoxia-induced signaling. Tox21 10K library compounds were measured for their ability to induce the reporter gene activity. The cytotoxicity of the Tox21 compound library against HRE-bla ME-180 cell line was tested in parallel by measuring cell viability using CellTiter-Glo assay (Promega, Madison, WI) in the same assay wells.
# Tox21 Assay Protocol Summary:
# HRE-bla ME-180 cells were dispensed at 2,000 cells per well in 6 uL of assay medium containing 0.5% dialyzed FBS into black wall/clear-bottom 1536-well plates using a Multidrop Combi (Thermo Scientific, Waltham, MA) dispenser. After the assay plates were incubated at 37C and 5% CO2 for 5 hrs, 23 nL of compounds dissolved in DMSO, positive controls or DMSO only was transferred to each well of the assay plate using a Pintool station (Kalypsys, San Diego, CA). The assay plates were incubated at 37C and 5% CO2 for 17 hrs. One uL of LiveBLAzerTM B/G FRET substrate (CCF4-AM) (Life Technologies) was added to each well using a Flying Reagent Dispenser (FRD, Aurora Discovery, San Diego, CA). After 2 hr incubation at room temperature, fluorescence intensity (405 nm excitation, 460 nm and 530 nm emissions) was measured using an Envision plate reader (PerkinElmer, Shelton, CT). For cytotoxicity, 4 ul/well of CellTiter-Glo reagent was added into the assay plates using an FRD. After 30 min incubation at room temperature, the luminescence intensity was measured using a ViewLux plate reader (PerkinElmer).
# Potency is read from the fitted curve at half-maximal effect.
Structure (SMILES),Potency,"activity change, negative = cytotoxicity"
O=C1c2c(O)cccc2Cc2cccc(O)c21,inactive,
CS(=O)(=O)OCCCCOS(C)(=O)=O,inactive,
O=C(O)c1ccccc1,inactive,
CC(O)(P(=O)(O)O)P(=O)(O)O,inactive,
Oc1ccccc1,inactive,
COc1ccc(C(Cl)=C(c2ccc(OC)cc2)c2ccc(OC)cc2)cc1,inactive,
CCCCCCc1ccc(O)cc1O,,-2.36% [at 35.3 µM] (inactive)
CC1(C)S[C@@H]2[C@H](NC(=O)[C@H](N)c3ccccc3)C(=O)N2[C@H]1C(=O)O,inactive,
CCCCCCCCCCCCCCCC[N+](C)(C)Cc1ccccc1,inactive and 44.4 µM (active),
CCOC(N)=O,inactive,
Nc1ccc([N+](=O)[O-])cc1O,,-1.94% (inactive)
CC12CCC(CC1)C(C)(C)O2,inactive,
C[C@](N)(Cc1ccc(O)c(O)c1)C(=O)O,inactive,
CN(C)CCOC(c1ccccc1)c1ccccc1,inactive,
CCCC[P+](CCCC)(CCCC)CCCC,inactive,
NS(=O)(=O)c1cc2c(cc1Cl)NCNS2(=O)=O,inactive,
Cc1cc(C)nc(NS(=O)(=O)c2ccc(N)cc2)n1,inactive,
CC(=O)CC(c1ccccc1)c1c(O)c2ccccc2oc1=O (stereo not given),inactive,
CN1CCc2cccc3c2[C@H]1Cc1ccc(O)c(O)c1-3,39.3 µM (active) and 16.3 µM (active),
CN(C)C(=S)SC(=S)N(C)C,2 µM (active) and 1.23 µM (active),

Structure (SMILES),Potency,"activity change, negative = cytotoxicity"
CCCCOC(=O)c1ccc(O)cc1,inactive,
C=C1CC[C@H](O)C/C1=C\C=C1/CCC[C@]2(C)[C@@H]([C@H](C)CCCC(C)C)CC[C@@H]12,38.5 µM (active),
CCCCNC(=O)NS(=O)(=O)c1ccc(C)cc1,inactive,
CN[C@H]1CC[C@@H](c2ccc(Cl)c(Cl)c2)c2ccccc21,,-14.6% [at 35.3 µM] (inactive)
CN1[C@@H]2CC(OC(=O)[C@H](CO)c3ccccc3)C[C@H]1[C@@H]1O[C@@H]12 (stereo not given in full),inactive,
CC1(C)O[C@@H]2C[C@H]3[C@@H]4CCC5=CC(=O)C=C[C@]5(C)[C@@]4(F)[C@@H](O)C[C@]3(C)[C@]2(C(=O)CO)O1,inactive,
CN(N=O)C(=O)N[C@@H]1[C@@H](O)[C@H](O)[C@@H](CO)O[C@@H]1O,inactive,
F[B-](F)(F)F,inactive,
O=CC(=O)c1ccccc1,,2.55% (inactive)
CCCc1cc(=O)[nH]c(=S)[nH]1,inactive,
O=C(Nc1ncc([N+](=O)[O-])s1)c1cccs1,,-24.2% [at 35.3 µM] (inactive)
Nc1ccc(S(N)(=O)=O)cc1,inactive,
O=C1OC2(c3ccccc31)c1cc(Br)c(O)c(Br)c1Oc1c2cc(Br)c(O)c1Br,inactive,
NC(=O)n1c(O)c(C(=O)c2cccs2)c2cc(Cl)ccc21,,20.7% [at 35.3 µM] (inactive)
Nc1c2c(nc3ccccc13)CCCC2,inactive,
O=C(O)CC(O)C(=O)O (stereo not given),inactive,
CCCCC1(COC(=O)CCC(=O)O)C(=O)N(c2ccccc2)N(c2ccccc2)C1=O,inactive,
CCN(CC)C(=O)c1cccc(C)c1,inactive,
CC(C)C(=O)Nc1ccc([N+](=O)[O-])c(C(F)(F)F)c1,inactive,
CN(C)C(=O)Nc1ccc(Cl)c(Cl)c1,inactive,
